From ChEMBL document CHEMBL3988442, “University of Dundee, Small-Polar-MMV Screening Library” (2021)
Hit rate of the full screen: of about 48,000 compounds, about 13,000 (27%) showed an effect of 50% or more. The list shows a part of the results.

test system: Wolbachia pipientis; test: Anti-Wolbachia Cell-Based Screen; type: functional; design: scale not given: in the data most compounds retested in dose-response had high values; details: 5 µM

Compound	Percent Effect [%]
CCN(CC)CC(=O)N(C)C(c1cccc(F)c1)c1ccccn1 (stereo not given)	97.45
CCc1ncc(C(=O)NCCN2CCNC2=O)cn1	99.04
CN(C)c1nc(N)nc(CN2CCC(c3nc4ccccc4o3)CC2)n1	-47.21
COc1ccc2cc(C3CN(C(=O)CN4CCCC4)CCO3)ccc2c1 (stereo not given)	0.8606
Cc1cc(N2CCN(Cc3ccc(C)o3)CC2)cc(C)n1	4.051
CC(=O)N1CCCc2sc(C(=O)Nc3ccc(C)nc3)nc21	-6.006
CC(C)CCn1cc(C(=O)NC2CCS(=O)(=O)C2)c2ccccc2c1=O (stereo not given)	143.5
Cc1nn(C)c2nc(NC3CCNCC3)sc12	10.32
Cc1ccc(C)c(OC2CCN(C(=O)c3ccc(C)[nH]c3=O)CC2)c1	-1.4
O=C1CSc2ccc(C(=O)N3CCCC(n4ccnc4)C3)cc2N1 (stereo not given)	1.64
Cc1ccc(CCNC(=O)c2cccnc2)o1	-1.027
CCOCC1CN(C(=O)c2cccnc2)Cc2cnn(C)c21 (stereo not given)	105
CN(C)c1nc2c(c(N(C)C)n1)CCN(C(=O)CN1CCC(O)CC1)C2	-41.67
CC(C)N1CC[C@@H]2[C@H](COCC3CC3)CN(C)C(=O)[C@@H]2CC1.O=C(O)C(F)(F)F	-0.4638
O=C(Nc1cc[nH]n1)c1ccc(COCC(F)(F)F)cc1	87.88
Cc1ccc(C(C)(C)CNC(=O)NC(C)Cn2cncn2)cc1 (stereo not given)	14.21
Cc1cnn(C2CCCN(C(=O)Cn3ccc(=O)n(C)c3=O)C2)c1 (stereo not given)	-20.71
c1cn2c(n1)CNCC(COCC1CC1)C2 (stereo not given)	-6.113

Compound	Percent Effect [%]
c1ccc(-c2noc(CN3CCc4c(ncn4C4CC4)C3)n2)nc1	-14.25
Cc1cnn(CC2CCN(CC(O)c3ccccc3Cl)CC2)c1 (stereo not given)	-9.107
CCC(NCc1cc[nH]n1)c1nc(C(F)(F)F)cs1 (stereo not given)	-5.752
Cc1nc(Cn2cc(I)cc(C)c2=O)oc1C	3.254
COc1ccc(CC(=O)N2CCCCC2Cn2cc(C)cn2)cc1F (stereo not given)	102.6
COCc1ncn2c1CN(C(=O)c1cnc3ccccc3c1)CC2	79.69
O=C1NCCCCC1Sc1nnc(N2CCCC2)n1C1CC1 (stereo not given)	5.697
O=C(O)C(F)(F)F.O=C1[C@H]2CN(S(=O)(=O)C3CC3)C[C@H]2CN1Cc1cccnc1	124.6
O=C(c1cccnc1)N1CCC(c2nc(O)cc(-c3ccncc3)n2)C1 (stereo not given)	89.59
Cc1ncsc1-c1nc(CC2CCN(C)CC2)nn1Cc1ccccc1	-11.92
CCOc1ccccc1CC(=O)N1C[C@@H](C(=O)O)[C@H](C2CC2)C1	111.1
Cc1cnn(CCNCc2nc(-c3ccccc3Cl)no2)c1	-13.51
CC(Oc1ccc(F)cc1)C(=O)N(CC(N)=O)C1CCCC1 (stereo not given)	-8.353
CCC(=O)N1CCCC1c1nccnc1Nc1ncccn1 (stereo not given)	-3.342
O=C(c1ccc(Cl)cc1)N1CCC(N2CCCNC2=O)CC1	102
N#CCCN(C(=O)CN1CCCC1Cc1ccccc1)c1ccccc1 (stereo not given)	14.76
Cc1nnc(N2CCCC3(CN(Cc4ccc(C)s4)CCO3)C2)o1.O=C(O)C(F)(F)F.O=C(O)C(F)(F)F (stereo not given)	-0.4451
